Most compounds without a hit are left out; they make up all but 32% or so of the library.
CYP2C19 activ: human CYP2C19 activators, primary screen, biochemical, luminescence; recombinant CYP2C19, luciferin-H EGE luminescence; stronger effect = higher value; 0 = fully inhibited enzyme, 1 = untreated enzyme; activation factor at 5 µM; 96,000 tested, under 10 active;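 active means activation factor of at least 2 at 5 µM in the primary screen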
CYP2C9 inh: blockers of cytochrome P450 2C9 activity – biochemical, luminescence, ADME assay, primary screen | P11712 | CYP2C9 Supersomes, luciferin-H conversion | inhibition, % at 5 µM | 20% of 96,000 active | AID 777, 2007;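 active means blocking of liver enzyme CYP2C9 beyond about 50% at 5 µM, limit read from the data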
Target sequence (P11712 whole entry, looked up): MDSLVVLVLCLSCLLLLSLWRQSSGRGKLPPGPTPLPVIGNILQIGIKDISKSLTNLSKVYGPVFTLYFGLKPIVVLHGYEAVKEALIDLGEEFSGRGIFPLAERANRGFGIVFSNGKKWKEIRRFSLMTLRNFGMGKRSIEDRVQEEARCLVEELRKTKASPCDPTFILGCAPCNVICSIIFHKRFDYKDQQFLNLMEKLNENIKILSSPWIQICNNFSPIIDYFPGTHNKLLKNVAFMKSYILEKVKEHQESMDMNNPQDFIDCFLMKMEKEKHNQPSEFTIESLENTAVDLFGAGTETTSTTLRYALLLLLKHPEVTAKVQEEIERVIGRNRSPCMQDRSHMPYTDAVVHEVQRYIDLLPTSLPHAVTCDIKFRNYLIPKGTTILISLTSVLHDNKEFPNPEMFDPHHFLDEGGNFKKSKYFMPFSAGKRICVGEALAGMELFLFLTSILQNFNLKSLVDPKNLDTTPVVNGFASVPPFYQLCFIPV
CYP2C19 inh: blockers of cytochrome P450 2C19 activity – biochemical, luminescence, ADME assay, primary screen; CYP2C19 Supersomes, luciferin-H EGE luminescence, 30 min; inhibition, % at 5 µM; 21% of 96,000 active; AID 778, 2007;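 active means CYP2C19 inhibition above a set limit at 5 µM in the primary screen, cut at about 50% in these data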
CYP2C9 act: human CYP2C9 activators, primary screen, biochemical, luminescence. activation factor at 5 µM. 1.4% of 96,000 active. recombinant CYP2C9, luciferin-H conversion; stronger effect = higher value; factor 1 = untreated enzyme, 0 = blocked. Cytochrome P450 2C9 (Homo sapiens), P11712;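 active means activation factor of 2 or more for CYP2C9 at a 5 µM dose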
PostGolgi yeast: phenotypic screen on post-Golgi transport, primary screen; inhibition, % at 10 µM; 0.9% of 98,000 active; post-Golgi transport phenotypic cell assay;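 further: yeast cells grown in 1536-well plates; yeast grown about 18 h at 30C before absorbance read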
PostGolgi ctrl: growth inhibition of yeast control strain, primary screen, counter-screen for post-Golgi transport modulator project. efflux-deficient yeast background strain, growth absorbance A615, 16 h. inhibition, % at 10 µM. 5% of 98,000 active. AID 738, 2007
Large screens that a line does not name were inactive. Unless noted, no stated cut-off is given here; in the data, active means inhibition above about 30%; inactive means the rest.

CCOc1cc(N2CCOCC2)c(OCC)cc1NC(=O)COC(=O)c1cc(C)oc1C	none
COc1ccc(CCN2C(=O)C3C4CC(C5C(C(=O)O)=NOC45)C3C2=O)cc1OC (configuration not stated)	none
COc1ccccc1-c1nn2c(-c3ccc(C(C)(C)C)cc3)nnc2s1	CYP2C9 inh 56 (no result: PostGolgi yeast, PostGolgi ctrl)
COc1ccc(NCc2ccc3c(c2)OCO3)cc1Cl	CYP2C9 inh 86, CYP2C19 inh 98
CCCCOc1c(Br)cc(/C=C2\N=C(C)OC2=O)cc1OCC	none
COc1ccccc1-n1c(=O)oc2ccc(Cl)cc2c1=O	PostGolgi ctrl 60.4
CCNc1nc(SC(C)C(=O)Nc2ccccc2)nc(N2CCOCC2)n1 (configuration not stated)	CYP2C9 inh 56.1
CC1CC(=O)N(CC(=O)N2CCCC2)c2ccccc2S1 (configuration not stated)	none
N#Cc1c(-c2ccc(Cl)cc2)nc2n(c1=O)CCCS2	none
CCOc1ccc(NC(=O)Cn2nnc(-c3ccccc3NC(=O)CC)n2)cc1	CYP2C9 inh 89, CYP2C19 inh 100
CC(=O)Oc1ccc(N(C(C)=O)S(=O)(=O)c2cccs2)c2ccccc12	CYP2C19 inh 88.5
Cc1cc(C)nc(Sc2ccc3nnc(C(F)(F)C(F)(F)C(F)(F)F)n3n2)n1	CYP2C9 inh 63, CYP2C19 inh 58
CCCCNC(=S)Nc1ccccc1F	none
CC(=O)Nc1nc(-c2ccccc2)nc(C)c1C(C)=O	none
CC(=O)N1CCN(c2ccc(NCc3ccc(C)s3)cc2)CC1	none
CCOC(=O)CN(C#N)c1nc(C)cc(C)n1	none
Clc1ccc(OCCCc2nc(-c3cccnc3)no2)c(Cl)c1	PostGolgi ctrl 34.1
Cc1cc(C)c(S(=O)(=O)NNC(=O)C2CCN(Cc3ccccc3)CC2)c(C)c1	none
O=C(NC(=S)N1CCCc2ccccc21)c1ccc([N+](=O)[O-])cc1	none
CCC(Sc1ccc2nnc(-c3ccc(F)cc3)n2n1)C(=O)OC (configuration not stated)	CYP2C9 inh 61
COc1ccc(/C=C2\CCOC2=O)cc1	none
Cc1cc(C)c2c(c1)OC(O)(C(F)F)CC2=O (configuration not stated)	CYP2C19 inh 88
Cc1ccccc1Cn1ccc(NC(=O)CCSc2nc(-c3ccco3)cc(C(F)(F)F)n2)n1	CYP2C9 inh 85, CYP2C19 inh 79, PostGolgi ctrl 54
CN(Cc1cccs1)c1ncnc2sccc12	none
CCOC(=O)c1[nH]c2ccc(OC)cc2c1NC(=O)C(C)N1CCSCC1 (configuration not stated)	CYP2C9 inh 84, CYP2C19 inh 81
Cc1ccc(-c2noc(CCC(=O)Nc3ccc4c(c3)OCO4)n2)cc1	none
CCCOc1ccc(C(=O)NNC(=S)NC(=O)c2cc(-c3ccc(Cl)cc3)nc3ccccc23)cc1	CYP2C9 inh 50
CCn1c(COc2ccc(C)cc2)nnc1SCC(=O)Nc1ccc2c(c1)OCCO2	none
O=C(COC(=O)Cc1ccc(S(=O)(=O)N2CCCCC2)s1)Nc1ccc2c(c1)OCO2	CYP2C9 inh 98, CYP2C19 inh 66, PostGolgi ctrl 36
CC1CCC(C(C)C)C(OC(=O)CSc2n[nH]c(=O)[nH]c2=O)C1 (configuration not stated)	none
CC(C)C(=O)Nc1ccc(Sc2ccc(F)cc2)cc1	none
CCOc1ccc(NC2=NCCC(=O)N2Cc2cccs2)cc1	CYP2C9 inh 55.5, CYP2C19 inh 50.0
CSc1nc(NCC(C)C)nc(N2CCOCC2)n1	none
CC1=C(C(=O)N(C)C)C(c2cccc(Cl)c2)NC(=O)N1 (configuration not stated)	none
Cc1cc(Cl)c(S(=O)(=O)NC(C(=O)O)c2ccccc2)cc1OCC(N)=O (configuration not stated)	none
CCSc1nnc2n(N)c(=O)c3ccccc3n12	none
O=c1c2c(-c3ccco3)csc2nc(SCc2cn3cccnc3n2)n1-c1ccccc1	CYP2C9 inh 97.2, CYP2C19 inh 53.4, PostGolgi ctrl 35.9
N#C/C(C(=O)c1ccccc1)=C1/CCCCCN1	none
COC(=O)c1ccc(-c2cc(C(=O)O)c3cc4c(cc3n2)OCCO4)cc1	none
Cc1cc(C)n(-c2ccc(Cl)c(C(=O)Nc3ccc(-c4nnc5n4CCCCC5)cc3)n2)n1	none
Cc1cc(C(=O)Nc2ccccc2C#N)n(-c2ccccc2)n1	CYP2C9 inh 57
O=C(Nc1nnc(-c2ccccc2)o1)Nc1ccccc1Cl	CYP2C19 inh 56
Cc1ccc(NC(=O)C2(c3ccccc3)CC2(Cl)Cl)cc1C (configuration not stated)	CYP2C19 inh 74
c1ccc(C2COC(c3cccs3)=N2)cc1 (configuration not stated)	CYP2C19 inh 61.5
COc1ccccc1-c1nnc2sc(-c3cnccn3)nn12	CYP2C19 inh 75
c1ccc(Cc2nnc3sc(-c4cccnc4)nn23)cc1	CYP2C9 inh 64, CYP2C19 inh 98
CCOC(=O)CC(=O)CSc1nnc2c(n1)[nH]c1ccccc12	PostGolgi ctrl 45
CSC1=C(C#N)C2(CCCC2)C(C#N)=C(N)N1	CYP2C9 inh 63, CYP2C19 inh 77 (no result: PostGolgi yeast, PostGolgi ctrl)
O=C(COc1ccc(Cl)cc1Cl)N1CCCC1	none
c1ccc(OCc2nn3c(-c4ccncc4)nnc3s2)cc1	CYP2C9 inh 80, CYP2C19 inh 99
C=CCN1CCN(c2ccncc2S(=O)(=O)N2CCOCC2)CC1	none
N#CC1=C(N)OC(c2ccccc2)=C(C#N)C1c1ccc2c(c1)OCO2 (configuration not stated)	PostGolgi yeast 104, PostGolgi ctrl 98
CCCN(CCC)CCNC(=O)C(NS(=O)(=O)c1ccc2c(c1)CCC(=O)N2)c1ccccc1 (configuration not stated)	PostGolgi ctrl 31
COc1ccc(-c2nc(NC(=O)C3CCN(c4nc5ccccc5o4)CC3)sc2C)cc1	CYP2C9 inh 51
O=C(COC(=O)Cc1cn2ccsc2n1)Nc1nc2ccccc2s1	none
Cn1nnc2sc3c(c2c1=O)CCCC3	none
CC(NC(=O)C(CC(=O)OC(C)(C)C)NC(=O)OC(C)(C)C)C(N)=O (configuration not stated)	none
Cc1n[nH]c(C)c1S(=O)(=O)N(CC(=O)NC1CCCC1)c1ccc(C(C)C)cc1	CYP2C9 inh 75, CYP2C19 inh 61
O=C(O)C1CC(=O)N(c2ccc3c(c2)OCCO3)C1 (configuration not stated)	none
C=C(C)COc1ccc(-c2nc(N)nc(C)c2Oc2ccccc2OC)c(O)c1	none
COc1ccc(/C=N/N2CCN(c3ccncc3S(=O)(=O)N3CCCCC3)CC2)cc1	none
CCOc1ccc(S(=O)(=O)NCc2ccco2)c2ccccc12	CYP2C19 inh 64
COc1ccccc1S(=O)(=O)Cc1ccc(C(=O)NCCN2CCCC2)o1	none
c1csc(-c2nn3c(Cn4cnc5ccccc54)nnc3s2)c1	CYP2C19 inh 58
Nc1nc(CSc2ncn(-c3ccccc3)n2)cs1	CYP2C19 inh 82
CCOc1ccccc1C1C2C(=O)N(c3ccccc3)C(=O)C2ON1c1ccccc1 (configuration not stated)	CYP2C9 inh 50.7
